Results filed as inconclusive are left out. The source made the active and inactive calls. Unless noted, the call rests on the fitted dose curve; in most records, active means well fitted curve in the direction sought with a large enough effect; inconclusive means small, poorly fitted or top-dose-only effect, or another doubt; inactive means no such curve, though single readings can be large; an effect the other way counts as inactive or inconclusive.
Experiments:
[1] = S16 Schwann cell PMP22 intronic element beta-lactamase assay (AID 624044; calls by dose curve; further: nearly all actives have a fitted effect of over 15% in size); details: S16 rat Schwann cells, PMP22 element beta-lactamase FRET, 24 h; ratio activity, negative = inhibition: at 38.3 µM (top of the series) unless noted
Method in brief: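 Rat S16 Schwann cells with beta-Lac driven by a PMP22 intronic element, compound-treated 24 h at 37 °C. LiveBLAzer FRET B/G read: 460 nm normalized to potassium clavulanate vs DMSO; 535 nm FRET as viability; concentration-effect curves classified.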

7G8 = experiment: qHTS profiling for inhibitors of Plasmodium falciparum proliferation (AID 504749); further: nearly all actives have a fitted effect of over 60% in size; further: potency means the concentration at half of the fitted maximal effect; details: P. falciparum in erythrocytes, SYBR Green DNA, 72 h; series mostly up to 12.8 µM
Method in brief: (§1)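 P. falciparum-infected erythrocytes (0.3% parasitemia, 2.5% hematocrit) incubated with compound 72 h at 37 C, 5% CO2. Parasite DNA detected by SYBR Green after lysis, overnight at room temperature; normalised to 0.29 uM artemisinin and DMSO.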

CP237 = experiment: as above; details: P. falciparum in erythrocytes, SYBR Green DNA, 72 h; series mostly up to 28.7 µM
Method in brief: as §1

CP260 = experiment: as above; details: P. falciparum in erythrocytes, SYBR Green DNA, 72 h; series mostly up to 28.7 µM
Method in brief: as §1

CP268 = experiment: as above; details: P. falciparum in erythrocytes, SYBR Green DNA, 72 h; series mostly up to 28.7 µM
Method in brief: as §1

CP291 = experiment: as above; details: P. falciparum in erythrocytes, SYBR Green DNA, 72 h; series mostly up to 28.7 µM
Method in brief: as §1

CP335 = experiment: as above; details: P. falciparum in erythrocytes, SYBR Green DNA, 72 h; series mostly up to 12.8 µM
Method in brief: as §1

Dd2 = experiment: as above; details: P. falciparum in erythrocytes, SYBR Green DNA, 72 h; series mostly up to 28.7 µM
Method in brief: as §1

GB4 = experiment: as above; details: P. falciparum in erythrocytes, SYBR Green DNA, 72 h; series mostly up to 28.7 µM
Method in brief: as §1

ICS = experiment: as above; details: P. falciparum in erythrocytes, SYBR Green DNA, 72 h; series mostly up to 28.7 µM
Method in brief: as §1

JCK = experiment: as above; details: P. falciparum in erythrocytes, SYBR Green DNA, 72 h; series mostly up to 28.7 µM
Method in brief: as §1

W2 = experiment: as above; details: P. falciparum in erythrocytes, SYBR Green DNA, 72 h; series mostly up to 12.8 µM
Method in brief: as §1

[2] = S16 Schwann cell PMP22 intronic element firefly luciferase assay (AID 624032); details: S16 rat Schwann cells, PMP22 element FLuc, 24 h; series mostly up to 57.5 µM; further: nearly all actives have a fitted effect of over 30% in size
Method in brief: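 Rat S16 Schwann cells stably carrying firefly luciferase driven by a PMP22 intronic element, in 10% FBS, treated 24 h at 37 C. ONE-Glo luminescence normalized to PTC124 control and DMSO (0%); curves classed by r2, magnitude and activity.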

PC15 = experiment: qHTS profiling for inhibitors of Plasmodium falciparum proliferation (AID 504749); further: nearly all actives have a fitted effect of over 60% in size; further: potency means the concentration at half of the fitted maximal effect; details: P. falciparum in erythrocytes, SYBR Green DNA, 72 h; series mostly up to 28.7 µM
Method in brief: as §1

PC26 = experiment: as above; details: P. falciparum in erythrocytes, SYBR Green DNA, 72 h; series mostly up to 28.7 µM
Method in brief: as §1

[3] = qHTS assay for small molecule agonists of the antioxidant response element (ARE) signaling pathway (AID 651741; active means well fitted activation curve with a large enough effect in the signal ratio; the % refers to the signal ratio; further: potency means the concentration at half of the fitted maximal effect); details: HepG2 ARE-bla reporter, beta-lactamase FRET ratio, 16 h; series mostly up to 96 µM
Method in brief: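 CellSensor ARE-bla HepG2 cells (2,000/well) carrying ARE-driven beta-lactamase, exposed 16 h at 37 C. LiveBLAzer B/G FRET substrate added for 2 h at room temperature; fluorescence intensity read.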

Measured: Potency

C[C@@H]1O[C@H](O[C@@H]2C=C3CC[C@H]4[C@@H](CC[C@]5(C)[C@@H](c6ccc(=O)oc6)CC[C@]45O)[C@@]3(C)CC2)[C@@H](O)[C@H](O)[C@@H]1O
not listed: [2] | PC15 | PC26 | [3]
inactive: all other assays above

CCN[C@]1(c2cccs2)CCCCC1=O
not listed: CP237 | GB4 | W2 | [3]
inactive: all other assays above

CN(C)[C@@H]1C(=O)C(C(N)=O)=C(O)[C@]2(O)C(=O)C3=C(O)c4c(O)ccc(Cl)c4[C@](C)(O)[C@H]3C[C@@H]12
inactive: [2] | [1] | CP237 | CP268 | GB4 | JCK | PC15 | PC26 | W2

COc1cc(N)c(Cl)cc1C(=O)N[C@@H]1CN2CCC1CC2
not listed: W2 | [3]
inactive: all other assays above

CNc1ccc(C(=O)CC(O)CCC(C)C2OC(=O)CC(O)CC(=O)CC(O)CC(O)CC(O)CC(O)CC3(O)CC(O)C(C(=O)OC)C(CC(O[C@@H]4OC(C)C(O)C(N)C4O)/C=C/C=C/C=C/C=C/C=C/C=C/C=C/C2C)O3)cc1 (stereo not given in full)
not listed: [1] | CP260 | ICS | [2] | [3]
inactive: all other assays above

CC(C)CC(CN)CC(=O)O (stereo not given)
inactive: [2] | [1]

CC([C@H](O)c1ccccc1)N(C)C (stereo not given in full)
active: 7G8 11.2 µM | W2 6.75 µM
not listed: CP237 | Dd2 | GB4 | ICS | [3]
inactive: all other assays above

O=C1C(Cl)=C(Cl)C(=O)C(Cl)=C1Cl
active: [3] 26.6 µM

COc1cc2c(cc1OC)[C@@]13CCN4CC5=CCOC6CC(=O)N2C1[C@H]6[C@@H]5C[C@@H]43 (stereo not given in full)
not listed: [3]
inactive: all other assays above

C=CC1CN2CCC1CC2C(OC(=O)OCC)c1ccnc2ccc(OC)cc12 (stereo not given)
active: 7G8 2.51 µM | CP237 7.08 µM | CP260 10 µM | CP291 12 µM | CP335 9.53 µM | Dd2 5.01 µM | GB4 4.78 µM | ICS 3.98 µM | PC15 3.98 µM | PC26 6.01 µM | W2 2.13 µM
inactive: [2] | [1]

Reference: PubChem BioAssay (NCATS)
